# Screens as filed in PubChem.
# AmpC inh detg: inhibitors of E. coli AmpC beta-lactamase with detergent; Potency, µM (highest dose often 114 µM), for inactives: top-dose activity change, negative = inhibition, most hits filed as inhibitors; AID 485294; AmpC hydrolysis of nitrocefin, absorbance 480 nm, 0.01% Triton; actives 0.041% (n = 370,000);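 note: potency is the fitted concentration of half-maximal effect; 0% = no-compound wells and -100% = no-enzyme wells; nearly all actives have a fitted effect of over 25% in size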
# Target sequence (P00811 whole entry, looked up): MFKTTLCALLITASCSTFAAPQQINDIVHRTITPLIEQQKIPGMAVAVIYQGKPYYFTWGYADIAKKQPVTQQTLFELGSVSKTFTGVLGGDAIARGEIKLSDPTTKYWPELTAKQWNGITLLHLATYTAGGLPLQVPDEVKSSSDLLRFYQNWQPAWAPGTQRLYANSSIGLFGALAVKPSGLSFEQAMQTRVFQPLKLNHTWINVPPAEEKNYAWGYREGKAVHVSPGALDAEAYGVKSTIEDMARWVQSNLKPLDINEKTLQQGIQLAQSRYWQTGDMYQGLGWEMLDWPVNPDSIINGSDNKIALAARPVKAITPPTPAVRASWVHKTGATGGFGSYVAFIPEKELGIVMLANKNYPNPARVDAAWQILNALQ
#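 20 mM phosphate pH 7.0 + 0.01% (detergent screen) or 0.0001% Triton X-100; 5.3 nM AmpC reagent; cpd preinc 15 min RT; nitrocefin (800 uM stock) to start; A480 q20 s × 4 min; Activity was normalised to no-enzyme and no-compound control wells.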
# FMDV inh: blocks foot and mouth disease virus; FMDV antiviral cell-based qHTS; Potency, µM (doses to about 57.9 µM), without a hit: at the top dose activity change, negative = inhibition, actives largely listed as inhibitors; actives 1.2% (n = 410,000); calls by dose curve; tested in HEK293T cells; note: read-out not given here; potency is the fitted concentration of half-maximal effect; nearly all actives have a fitted effect of over 45% in size
# HCMV inh: blocks human cytomegalovirus replication | AID 1259415 | HFF cells, HCMV-luciferase reporter, 72 h; stronger effect = lower value | activity change, negative = inhibition, % at 57.5 µM | actives 4.5% (n = 410,000); in the data active = activity change below about -60%; inconclusive = no clear call, values can overlap the other calls; inactive = above about -39%
#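 Cell-based, HFFs, 1000 cells/well, 16 h 37C; cpds in DMSO + HCMV-luc, MOI 1 PFU/cell; 72 h 37C; OneGlo luminescence after 5 min RT; norm. to buffer vs Salinomycin 10uM.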
# HCV inh: blocks hepatitis C virus. Potency, µM (series often up to 41.8 µM), inactives show at the highest dose activity change, negative = inhibition, most hits filed as inhibitors. actives 3.4% (n = 340,000). Huh7.5.1 HCVcc-Cre infection, luciferase reporter, 44 h; note: potency is the fitted concentration of half-maximal effect
#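 A cell-based infection assay in which seeded cells (1,000 per well) receive test compound after 4 h, are inoculated with HCVcc-Cre at approximately 0.5 moi, and are incubated 44 h before luminescence detection.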
# AmpC no deterg: blocks E. coli AmpC beta-lactamase in detergent-free assay. AmpC nitrocefin hydrolysis, absorbance 480 nm, 0.0001% Triton. Potency, µM (top dose mostly 57.1 µM), for the others: at the top dose activity change, negative = inhibition, actives largely listed as inhibitors. AID 485341. actives 0.52% (n = 330,000);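 note: potency is the fitted concentration of half-maximal effect; plate controls were no compound for no effect and no enzyme for full effect; nearly all actives have a fitted effect of over 20% in size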
#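 AmpC (5.3 nM in the dispensed reagent) in 20 mM phosphate pH 7.0 with 0.01% (detergent screen) or 0.0001% Triton X-100 was preincubated with compounds for 15 min at room temperature. Nitrocefin was then added from an 800 uM solution, and hydrolysis was followed at 480 nm.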
# Starred values were filed as active, the others as inactive; ? = inconclusive; . = no result shown; + = active, no number; ! = not confirmed by another sample; [ ] = dose if it differs, or a comment. An excerpt weighted towards active compounds, which were near 7.3% of everything screened. Unless noted, calls come from the whole dose curve; as a rule, active = well fitted curve in the direction sought with a large enough effect; inconclusive = small, poorly fitted or top-dose-only effect, or another doubt; inactive = no such curve, though single readings can be large; an effect the other way counts as inactive or inconclusive. Unless noted, % is set by controls: 0 for no effect and ±100 for the full control effect.
SMILES,AmpC inh detg,FMDV inh,HCMV inh,HCV inh,AmpC no deterg
O=S(=O)(Nc1cc(Sc2cccc3cccnc23)c(O)c2ccccc12)c1ccc(F)cc1,-5.5%,12.6µM*,-100.0*,11.2µM*,-45.5%
O/N=C/c1cn(-c2ccccc2)nc1-c1ccc2c(c1)OCCO2,-3.1%,20.1%,-10.8,-15.2%,-42.6%
CSc1ccccc1NC(=O)c1ccc(CN2CCOCC2)cc1,-11.3%,11.9%,18.4,6.1%,-14.9%
C=CC[n+]1c(/C=C/c2ccc(OC(C)=O)c(OC)c2)ccc2ccccc21,-10.9%,-21.5%,-99.5*,?,15.6%
O=[N+]([O-])c1ccc(NC(=S)NCc2ccc(F)cc2)cc1,-5.8%,-5.8%,-98.7*,?,-54.2%
Cc1ccc2oc(=O)c3cnn(CC(=O)N(C)c4ccc(F)cc4)c3c2c1,3.0%,-12.2%,3.1,.,.
CCN(CC)CCCNC(=O)c1sc2ncn(CC(=O)Nc3ccc(C)c(Cl)c3)c(=O)c2c1C,-6.7%,-8.3%,-63.2*,14.1µM*,90.9%
COc1cccc(/C=C2\SC(=S)N(CCCC(=O)N(CCO)c3ccccc3)C2=O)c1,-14.0%,0.0%,-96.7*,?,173.7%
COc1ccccc1N(C)S(=O)(=O)c1ccc(C(=O)N(C)Cc2ccc(OC(F)F)cc2)cc1,-15.1%,35.5µM*,-39.3,3.98µM*,28.7%
O=C(CCNC(=O)C1CCN(S(=O)(=O)c2ccccc2)CC1)NCc1ccncc1,4.3%,-3.3%,-26.3,0.8%,-8.2%
Cc1cccc(NC(=O)C2CCCN(S(=O)(=O)c3ccc4c(c3)oc(=O)n4C)C2)c1 (stereo not drawn),4.7%,23.1%,+!,-19.2%,35.2%
CCc1nc2ccccc2c(=O)n1NC(=O)c1c(O)c2cccc3c2n(c1=O)CCC3,4.6%,-22.9%,-12.9,-1.0%,.
CCCOC(=O)c1cccc(NC(=O)COc2ccc([N+](=O)[O-])cc2)c1,-3.8%,25.1µM*,-4.5,?,-53.6%
O=C(CCCCCN1C(=O)CCC1=O)Nc1ncn[nH]1,?,-6.7%,-103.2*,-26.6%,-26.9%
Cc1ccc(S(=O)(=O)N2CCOC2CNC(=O)C(=O)NCCc2c[nH]c3ccccc23)cc1 (stereo not drawn),0.5%,?,-79.7*,?,-39.1%
O=C(/C=C/c1ccccc1)NCCS(=O)(=O)N1CCN(c2ccccc2F)CC1,?,-20.4%,1.9,-12.2%,-25.5%
NC(=O)C1CCCN(C(=O)Nc2cccc3ccccc23)C1 (stereo not drawn),3.1%,-10.9%,-64.1*,8.1%,-13.1%
O=C(Nc1cccc(O)c1)c1cc(-c2ccc3c(c2)OCO3)on1,-6.1%,11.2µM*,41.2,7.1%,-41.1%
CCOc1ccc(S(N)(=O)=O)cc1-c1nc2c(C(C)(C)C)nn(C)c2c(=O)[nH]1,9.7%,25.4%,-32.8,?,21.2%
O=S(=O)(c1ccccc1F)N1CCN(c2nc(-c3cccnc3)nc3ccccc23)CC1,3.7%,-15.6%,-22.0,?,33.3%
O=C(CN1N=C(c2ccccc2)CCC1=O)NCc1cccs1,-14.4%,3.4%,10.2,-12.5%,-0.8%
CC(C)CN(C(=O)Cn1ccccc1=O)C1CCS(=O)(=O)C1 (stereo not drawn),3.7%,-17.2%,13.0,0.8%,-5.8%
COc1ccc2c3c(n(C)c2c1)[C@@H](CO)N(C(=O)NC1CCCCC1)CC31CCN(C)CC1,.,.,-31.8,.,.
CCC(=O)N1N=C(c2ccc(NS(=O)(=O)c3ccc(C)cc3)cc2)CC1c1ccco1 (stereo not drawn),.,25.8%,80.7,11.2µM*,-23.7%
O=C(NCCOc1ccccc1F)C1CCC(=O)N(CCc2cccc(F)c2)C1 (stereo not drawn),-1.7%,-7.5%,?,-4.3%,97.6%
SMILES,AmpC inh detg,FMDV inh,HCMV inh,HCV inh,AmpC no deterg
CCc1nnc2c3ccccc3nc(Nc3cc(C)cc(C)c3)n12,18.8%,-23.9%,-17.0,.,.
O=[N+]([O-])c1ccc(OCn2cncn2)cc1,-6.8%,-9.0%,3.9,16.7%,-17.1%
O=C(Cn1nc(-c2ccccc2)c2ccccc2c1=O)Nc1ccccn1,-3.5%,9.7%,-61.4*,6.1%,-22.6%
COC(=O)c1cc(=O)n(-c2ccc(F)cc2)c(=Nc2ccc(F)cc2)s1,-8.2%,22.4µM*,64.4,?,-16.8%
Cc1ccc(CCNC(=O)c2cn(C)c3ccc(S(=O)(=O)N(C)C4CCCCC4)cc3c2=O)cc1,0.8%,10.7%,-6.8,.,.
CCN1C(=O)c2ccccc2Sc2ccc(NC(=O)Cc3ccc(OC)c(OC)c3)cc21,1.9%,-17.8%,-38.6,.,.
O=C1CCC/C(=N\NC(=O)c2ccc(NS(=O)(=O)c3ccc(Br)cc3)cc2)C1,-7.1%,-10.6%,-32.4,15.4%,28.2µM*
O=C(Nc1cccc(-c2ccc(N3CCCCC3)nn2)c1)C(F)(F)F,?,-62.4%,-4.3,-12.9%,-9.3%
CN(CCO)C(=O)c1cn(C2CCCN(Cc3ccc(C(F)(F)F)cc3)C2)nn1 (stereo not drawn),.,-15.9%,.,.,.
COc1cccc(NC(=O)C2(C)CCN2Cc2ccc(OC)c3ccccc23)c1 (stereo not drawn),.,0.0%,5.0,.,.
CC[C@H](C)[C@H](NC(=O)c1ccc(Cl)cc1)C(=O)OCC(=O)c1ccc2c(c1)NC(=O)CO2,4.5%,?,-86.7*,?,-19.1%
O=C(Nc1ccc(SC(F)F)cc1)c1cc(-c2ccc3c(c2)OCCO3)on1,12.6%,?,-66.4*,.,.
CC(=O)Nc1ccc(N(C(=O)c2ccccn2)C(C(=O)NC2CCCCC2)c2ccc(F)cc2)cc1 (stereo not drawn),-9.0%,16.3%,5.6,0.8%,33.9%
O=C(Nc1ccc(Nc2ccncc2)cc1)c1ccc([N+](=O)[O-])cc1,2.1%,?,-90.4*,11.2µM*,-23.6%
COc1ccc(C(=O)Nc2ccc3c(c2)N(C2CCCC2)C(=O)c2ccccc2S3)cc1OC,3.8%,0.0%,-70.2*,.,.
Oc1c(C(c2ccc(Cl)cc2Cl)N2CCN(c3ccccc3)CC2)sc2nc(-c3ccco3)nn12 (stereo not drawn),1.0%,-6.3%,5.1,.,.
COc1ccc(-c2coc3c(C(=O)NCC4CCOCC4)cccc23)c(C)c1,.,?,-60.8*,.,.
Cc1nc(C)c(C(=O)N/N=C/c2c[nH]c3ccccc23)s1,-6.0%,-2.1%,.,1.4%,-2.1%
CC1CC(C)CN(Cc2nc(N)nc(Nc3ccccc3)n2)C1 (stereo not drawn),-11.8%,-18.2%,-11.0,11.3%,-25.0%
CC(C)C[C@H]1CNC(=S)N1C[C@H]1CCCN1C[C@H](CC(C)C)N1C[C@H](Cc2ccc(O)cc2)N(CC2CCCCC2)C1=S,.,-20.0%,?,.,.
CSc1ccccc1C(=O)Nc1nc2ccccc2[nH]1,?,50.5%,34.1,-12.2%,-11.1%[11.4 µM]
Cc1ccc(OCCNC(=O)c2cccc(Oc3ccc(C(F)(F)F)cc3[N+](=O)[O-])c2)cc1,0.6%,?,-79.9*,?,15.1%
O=C(Nc1cccc(-c2nc3cc(Cl)ccc3o2)c1)c1cc([N+](=O)[O-])ccc1N1CCOCC1,0.1%,7.4%,-63.1*,.,.
CCCCC(=O)N(CCOC)c1nnc(-c2cccnc2)s1,-7.0%,20.5%,-16.3,24.2%,26.0%
COCCNC(=O)CSc1nc2cc3c(cc2c(=O)n1CCCC(=O)NCc1ccc(OC)cc1)OCO3,-11.8%,-12.9%,-61.6*!,1.6%,-6.1%
COc1ccc(C2=NCC(=S)Nc3ccc(Cl)cc32)cc1Cl,7.1%,?,-62.8*,-12.9%,-14.2%
CC(C)(C)C(=O)Cn1ncc(Cl)c(Cl)c1=O,3.6%,?,-100.1*,?,0.4%
COc1ccc(-c2coc3c(C(=O)NCCN4CCOCC4)cccc23)c(C)c1,.,0.0%,-31.9,.,.
